# Source: PubChem BioAssay AID489043 (National Center for Advancing Translational Sciences (NCATS), 2010)
# Records with an inconclusive call do not appear. Unmarked numbers belong to inactive results. Calls of active or inactive are those of the source. Calls come from the whole dose curve; as a rule, active = well fitted activation curve with a large enough effect; inconclusive = small, poorly fitted or top-dose-only effect; inactive = flat fitted curve, though single readings scatter.
# Molecular target: Relaxin receptor 2 (Homo sapiens) (UniProt Q8WXD0)
# Assay: qHTS Assay for Agonists of the Relaxin Receptor RXFP1: RXFP2 Hit Validation; note: nearly all actives have a fitted effect of over 65% in size
# Settings: HEK293 RXFP2 cAMP TR-FRET, 30 min; series mostly up to 44.7 µM; activation: at the top concentration
# Text: NIH Chemical Genomics Center [NCGC] NIH Molecular Libraries Probe Production Centers Network [MLPCN] MLPCN Grant: R03 MH085705-01A1 Assay Submitter (PI): Alexander Agoulnik NCGC Assay Overview: The relaxin hormone is involved in the variety of biological functions in normal tissues and diseases. The role of relaxin is well-established in female reproduction and parturition, mammary gland and endometrial development, maintenance of myometrial quiescence during pregnancy. Relaxin signaling through its G protein-coupled receptor (GPCR) RXFP1 results in ECM remodeling through regulation of collagen deposition, cell invasiveness, proliferation and overall tissue homeostasis. […] Recombinant human relaxin (rhRlx) is currently being tested in clinical trials as a protective agent in congestive heart failure, in treating severe preeclampsia, and as an anti-fibrotic agent in systemic sclerosis. Upon relaxin binding RXFP1 activation leads to the activation of adenylate cyclase (AC) via Gs. cAMP will activate PKA, which phosphorylates many signaling proteins. Thus, detection of cAMP increase is an easy and reliable indication of relaxin receptor activation. To screen for agonists of the relaxin receptor, a HEK293T cell line stably transfected with RXFP1 was used. RXFP1 activation was assayed by changes in cAMP levels as detected with a time-resolved fluorescence energy transfer (TR-FRET) cAMP detection kit. This assay measures activation of a cell expressing RXFP2, another GPCR targeted by relaxin, to determine the selectivity of compounds for RXFP1.
# NCGC Assay Protocol Summary: This is a cell-based assay for cAMP second messenger response to screen for agonists of the RXFP2 receptor. The assay was conducted in the presence of a PDE4 inhibitor (Ro 20174). The cells were lysed and the cAMP levels were measured with a TR-FRET cAMP kit. Presence of cAMP in the cell lysate disrupts binding between the cryptate-labeled anti-cAMP and d2-labeled cAMP pair, leading to a decrease in the TR-FRET signal. Data were normalized to the controls for basal activity (buffer only) and 100% activity (29 nM porcine relaxin). The EC50 values were determined from concentration-response data modeled with the standard Hill equation 1536-well assay protocol for the HEK293 RXFP2 cAMP assay: (1) Add 3 ul HEK293 RXFP2 cell culture. 2000 cells/well in DMEM/F12, 10% FBS, 1x Pen/Strep (dispensed offline with MultiDrop Combi). (2) Incubate 16-24 hr at 37C, 5% CO2. (3) Add 1 ul 400uM Ro20174 in DPBS, 0.05% BSA, 0.005% Tween 20. (3) Add 23 nl compounds in DMSO solution. Final concentration was 0.5 - 58 uM. (4) Incubate 30 min at 37C, 5% CO2. (5) Add 1 ul cAMP-d2 in lysis buffer (HTRF cAMP HiRange kit, CisBio). (6) Add 1 ul anti-cAMP antibody-cryptate in lysis buffer (HTRF cAMP HiRange kit, CisBio). […]
# Potency is the fitted concentration of half-maximal effect.
# Chain of Relaxin receptor 2 (Homo sapiens) (Q8WXD0 whole entry, looked up): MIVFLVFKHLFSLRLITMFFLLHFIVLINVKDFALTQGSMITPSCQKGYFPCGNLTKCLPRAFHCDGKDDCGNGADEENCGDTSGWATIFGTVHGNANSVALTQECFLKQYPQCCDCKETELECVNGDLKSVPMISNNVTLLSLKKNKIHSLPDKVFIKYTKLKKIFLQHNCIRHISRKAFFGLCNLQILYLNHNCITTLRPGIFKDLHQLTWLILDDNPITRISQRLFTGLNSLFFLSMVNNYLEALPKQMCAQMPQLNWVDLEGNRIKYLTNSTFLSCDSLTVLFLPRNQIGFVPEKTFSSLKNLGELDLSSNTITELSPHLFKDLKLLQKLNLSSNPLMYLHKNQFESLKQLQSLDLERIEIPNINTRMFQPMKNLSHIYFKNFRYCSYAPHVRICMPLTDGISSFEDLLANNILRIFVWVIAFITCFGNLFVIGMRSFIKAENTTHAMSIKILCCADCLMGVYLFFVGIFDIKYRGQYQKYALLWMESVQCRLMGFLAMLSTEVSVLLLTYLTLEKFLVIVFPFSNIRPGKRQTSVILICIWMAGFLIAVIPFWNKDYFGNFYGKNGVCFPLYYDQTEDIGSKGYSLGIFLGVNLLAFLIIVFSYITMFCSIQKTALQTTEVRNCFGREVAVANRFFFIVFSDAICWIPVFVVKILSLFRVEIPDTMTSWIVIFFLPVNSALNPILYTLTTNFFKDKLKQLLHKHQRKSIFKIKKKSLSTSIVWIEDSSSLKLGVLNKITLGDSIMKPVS
SMILES,activation,Potency
CCC(Oc1cc(Cl)ccc1Cl)C(=O)N1CCC2(CC1)OCCO2 (centres undefined),2.36% [at 115 µM],–
O=C(O)c1sc2cc(Cl)ccc2c1Cl,19.7%,–
CCNC(=O)[C@H]1O[C@@H](n2cnc3c(N)ncnc32)[C@H](O)[C@@H]1O,–,0.974 µM (active)
Nc1ncc2[nH]cnc2n1,–,17.4 µM (active)
